PfHsp40 yeast: restores yeast growth despite PfHsp40 toxicity; S. cerevisiae expressing PfHsp40, growth rescue, ATP luminescence; growth rescue, % at 12.5 µM; hit rate 0.68% among 340,000; in the data active = growth rescue above about 28%, passing the limit was not always enough;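 also: yeast W303a lacking pdr1 and pdr3 grown in galactose medium; growth measured after three days at 30 °C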
Sa RN4220 lethal: S. aureus RN4220 growth inhibition. AID 1259311. OD600, 16 h. inhibition, % (test concentration not listed). hit rate 0.33% among 330,000; in the data active = inhibition above about 85%
3CLpro inhibitor: SARS-CoV 3CLpro protease inhibition; recombinant SARS-CoV 3CLpro, quenched FRET peptide cleavage; inhibition, % at 6 µM; hit rate 0.14% among 290,000; in the data active = inhibition above about 12%
Sa ugtP lethal: kills S. aureus RN4220 lacking UgtP. S. aureus RN4220 ugtP deletion, OD600 growth, 16 h. growth inhibition, % (concentration not given with the values). hit rate 0.54% among 330,000; in the data active = growth inhibition above about 68%
BJeLR lethal: kills HRASV12-expressing BJeLR cells; BJeLR (HRASV12) viability, CellTiter-Glo ATP luminescence, 48 h; inhibition, % (concentration not given with the values); hit rate 0.17% among 300,000; AID 1554; in the data active = inhibition above about 50%
Of the large screens only hits and unclear results are named; the others gave an inactive call. In the library only some 1.3% were active in any assay of this set; here they are far more common.

CCOC(=O)C(=NNc1ccccc1)c1csc(Nc2ccccc2)n1	Sa RN4220 lethal 92, Sa ugtP lethal 93 (no result: PfHsp40 yeast, 3CLpro inhibitor, BJeLR lethal)
Clc1ccc2c(NN=Cc3ccccc3Br)ccnc2c1	Sa RN4220 lethal 98.5, Sa ugtP lethal 99.1 (no result: PfHsp40 yeast, 3CLpro inhibitor, BJeLR lethal)
Cc1[nH][nH]c(=O)c1C(c1c(C)[nH][nH]c1=O)c1cn(Cc2cccc3ccccc23)c2ccccc12	Sa ugtP lethal 94 (no result: BJeLR lethal)
O=C(CSc1ccccc1Cl)N1CCC(c2nc3ccccc3s2)CC1	Sa RN4220 lethal 95.9, Sa ugtP lethal 97.2
C=C1C(=O)O[C@@H]2C[C@@H](C)[C@H]3C=CC(=O)[C@]3(O)C[C@@H]12	BJeLR lethal 66 (no result: Sa RN4220 lethal, 3CLpro inhibitor, Sa ugtP lethal)
O=C(Nc1nc(-c2ccc(F)cc2)cs1)C1CCCO1 (stereo unspecified)	none
CC(OC(=O)c1ccccc1O)C(=O)Nc1cccc(Cl)c1 (stereo unspecified)	none (no result: Sa RN4220 lethal, Sa ugtP lethal)
COC(=O)c1c(NC(=O)C(C)(C)C)csc1C	PfHsp40 yeast 37.6
COc1ccc(C(=O)/C=C2/C(=O)Nc3ccccc32)cc1OC	none (no result: Sa RN4220 lethal, Sa ugtP lethal)
C[n+]1c(-c2ccc(C=NNC(=O)c3ccc(C(=O)NN=Cc4ccc(-c5cn6ccccc6[n+]5C)cc4)cc3)cc2)cn2ccccc21	PfHsp40 yeast 92 (no result: Sa RN4220 lethal, 3CLpro inhibitor, Sa ugtP lethal, BJeLR lethal)
FC(F)(F)Oc1ccc(C2NCc3ccccc3-n3cccc32)cc1 (stereo unspecified)	Sa ugtP lethal 94
CCOC(=O)c1cnc(SCC(=O)Nc2nnc(CC)s2)nc1N	none
O=C(/C=C/c1ccco1)Nc1cc(Cl)ccc1C(=O)O	none
CC(C)(C)C(=O)C(Cc1ccccc1Cl)n1cncn1 (stereo unspecified)	none
O=C(/C=C/c1ccccc1Cl)c1ccc(O)cc1	PfHsp40 yeast inconclusive
CCn1cc(C(=O)O)c(=O)c2cc(F)c(N3CCN(C(=S)NC(=O)c4ccccc4Cl)CC3)cc21	Sa RN4220 lethal 100, Sa ugtP lethal 100
Cc1cc2oc(=O)cc(-c3ccccc3)c2c(C)c1-c1ccc(O)cc1	none (no result: 3CLpro inhibitor, BJeLR lethal)
O=C1NC(=S)SC1=Cc1ccc(Cl)cc1	Sa RN4220 lethal 95, Sa ugtP lethal 99 (no result: 3CLpro inhibitor, BJeLR lethal)
O=C(CSc1ccc(-c2ccccn2)nn1)NCc1ccc(F)cc1	PfHsp40 yeast 248
O=C(CCNS(=O)(=O)c1ccccc1)N1CCN(c2ccccc2)CC1	PfHsp40 yeast 54 (no result: Sa RN4220 lethal, Sa ugtP lethal)
Cc1cc(NS(=O)(=O)c2ccc(NC(=O)CCSc3ccc(F)cc3)cc2)nc(C)n1	none
COc1ccc(F)cc1CN1CCN(C(=O)CCC(=O)Nc2nnc(CC(C)C)s2)CC1	BJeLR lethal 62
O=C(Cc1n[nH]c(=O)c2ccccc12)OCC(=O)c1ccc2c(c1)OCCO2	PfHsp40 yeast 96
Clc1ccc(C(Cn2ccnc2)OCc2c(Cl)cccc2Cl)c(Cl)c1 (stereo unspecified)	PfHsp40 yeast 103, Sa ugtP lethal 94 (no result: 3CLpro inhibitor, BJeLR lethal)
NC(N)=NS(=O)(=O)c1ccc(NC(=S)NC(=O)/C=C/c2cccs2)cc1	Sa ugtP lethal 85
Cc1ccc(C(=O)Nc2c(C(=O)NCc3ccco3)cnn2-c2ccccc2)cc1	none
CCOc1ccc(CC(=O)Nc2ccc(NC(=O)c3ccco3)cc2)cc1OCC	BJeLR lethal 82
Nc1ncnc2c(C3OC(CO)C(O)C3O)scc12 (stereo unspecified)	PfHsp40 yeast 145 (no result: Sa RN4220 lethal, 3CLpro inhibitor, Sa ugtP lethal, BJeLR lethal)
COc1ccc(OC)c(NC(=O)c2nnn(CCc3ccccc3)c2N)c1	none
Cc1ccc2nc(/C(C#N)=C\c3ccc(N4CCOCC4)o3)[nH]c2c1	none
Cc1ccc(CSc2nnc(CS(=O)Cc3ccc(Cl)cc3Cl)n2C)cc1 (stereo unspecified)	none
CC(=NN1CCN(C)CC1)c1ccc(Cl)c(Cl)c1	none (no result: PfHsp40 yeast, 3CLpro inhibitor, BJeLR lethal)
CC(C)N(Cc1ccccc1)C(=S)NCCN1CCOCC1	PfHsp40 yeast 35
N/C(=N\OC(=O)CCC1CCCCC1)c1cccnc1	none
Cc1ccc(-c2nc(N)c3c(-c4ccc(C)cc4)nn(C(C)(C)C)c3n2)cc1	none
O=C(N/N=C/c1ccc[nH]1)c1ccncc1	none (no result: Sa RN4220 lethal, Sa ugtP lethal)
Cc1ccc2nc(NN=Cc3ccc([N+](=O)[O-])o3)nc(-c3ccccc3)c2c1	Sa RN4220 lethal 99.3, Sa ugtP lethal 100.1 (no result: PfHsp40 yeast, 3CLpro inhibitor, BJeLR lethal)
CCn1cc(C(=O)O)c(=O)c2cnc(N3CCN(C(=S)NC(=O)c4ccccc4)CC3)nc21	none
CS(=O)(=O)N1CCN(c2ccc(NC(=S)NC(=O)c3ccc4c(c3)OCO4)cc2)CC1	Sa ugtP lethal 93
CCCCCCCC(=O)NN=C(C)c1ccc(N)cc1	none (no result: PfHsp40 yeast, 3CLpro inhibitor, BJeLR lethal)
Cc1nn(-c2ccccc2)c(N)c1N=O	none (no result: PfHsp40 yeast)
COc1ccc(S(=O)(=O)N(Cc2ccccc2)c2ccccc2C(=O)O)cc1	none
CCCCCNC(=O)CC1Nc2c3ccccc3nc(=S)n2C1=O (stereo unspecified)	none
O=C(CC1CC2CCC1C2)Nc1nc(-c2ccccn2)cs1 (stereo unspecified)	PfHsp40 yeast 438.1
O=C(C/C=N\O)Nc1ccc(Oc2ccccc2)cc1	PfHsp40 yeast 46 (no result: Sa RN4220 lethal, Sa ugtP lethal)
Cc1ccc(C(=O)c2c3ccc(C(F)(F)F)cc3nn2CCC(N)=O)cc1	none (no result: 3CLpro inhibitor)
CC(=O)OCC1=C(C(=O)O)N2C(=O)[C@@H](NC(=O)Cc3ccccc3)[C@H]2SC1	none (no result: Sa RN4220 lethal, 3CLpro inhibitor, Sa ugtP lethal, BJeLR lethal)
COc1ccc(-n2c(=O)c3c4c(sc3n3cnnc23)CC(C)CC4)cc1 (stereo unspecified)	none
O=C1c2ccccc2NC(c2ccco2)N1O (stereo unspecified)	none
Cn1c2ccccc2c2cc(/C=N/NC(=O)c3ccc(O)cc3O)ccc21	none (no result: Sa RN4220 lethal, Sa ugtP lethal)
COc1cccc2c1C(=O)c1c(O)c3c(c(O)c1C2=O)CC(O)(C(C)=O)CC3OC1CC(N(C)C)C(O)C(C)O1 (stereo unspecified)	PfHsp40 yeast 401 (no result: Sa RN4220 lethal, 3CLpro inhibitor, Sa ugtP lethal, BJeLR lethal)
O=S(=O)(NC1CC(NS(=O)(=O)OCC(Cl)(Cl)Cl)C2CCCCC12)OCC(Cl)(Cl)Cl (stereo unspecified)	Sa RN4220 lethal 101, Sa ugtP lethal 95
CCOC(=O)C1CCN(C(=O)c2ccc3c(c2)OCCO3)CC1	none (no result: 3CLpro inhibitor, BJeLR lethal)
Cc1ccc2ccc3cccc4ccc1c2c34	Sa ugtP lethal 100 (no result: 3CLpro inhibitor, BJeLR lethal)
COc1ccc(CN(C)C(=O)CCN2C(=O)c3ccccc3C2=O)c(OC)c1OC	none
Cc1nnc(SCC2=C(C(=O)O)N3C(=O)C(NC(=O)c4cc(F)c(F)cc4Cl)C3SC2)s1 (stereo unspecified)	Sa RN4220 lethal 99.7, Sa ugtP lethal 100.4
CCNC(=S)N/N=C(\C)c1ccc2ccccc2c1OC(F)F	PfHsp40 yeast 62 (no result: Sa RN4220 lethal, Sa ugtP lethal)
CCCCN1C(=N)N(C(CCC)CN2CCCC2CN2C(N)=NCC2Cc2ccccc2)CC1C(C)CC (stereo unspecified)	none (no result: PfHsp40 yeast, 3CLpro inhibitor, BJeLR lethal)
C/C(=N\Nc1nc2ccccc2s1)c1ccc(Br)s1	PfHsp40 yeast 145 (no result: Sa RN4220 lethal, Sa ugtP lethal)
O=c1c(Cl)nc2cc(Cl)ccc2n1CCNc1ncc(C(F)(F)F)cc1Cl	Sa ugtP lethal 96, BJeLR lethal 88
CCC(C(=O)NC1CCN(C)CC1)c1ccccc1 (stereo unspecified)	none
CCOC(=O)/C(=C/c1ccc(OC(=O)c2ccccc2)cc1)C(C)=O	PfHsp40 yeast 312
S=c1[nH]nc(COc2ccccc2)n1Cc1ccccc1	none
